From the supplement of paper PMC9477273 come the findings set out here.

This experiment concerns DRIVER-selected RNA biosensor (aptazyme) pool. Nature of the experiment: maximum fold change of ribozyme cleavage across biosensor pool versus no-compound control; higher = stronger biosensor response (ligand inhibits cleavage). As to conditions: 10 µM. The essentials:
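CleaveSeq on a pool of 1,730 array-resynthesized ribozyme biosensors, T7-transcribed at 37°C for 15–30 min with 9 mM rNTPs and one compound at 10 µM (added from 10x DMSO stock), then reverse-transcribed at 50°C. Cleaved and uncleaved products were PCR-barcoded and counted by Illumina sequencing. Fold change of cleavage is the ratio of cleaved:uncleaved read fractions against a no-compound condition, corrected with reference sequences; the value is the maximum over all biosensors.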

`Cc1ccccc1-c1nc(CS(=O)(=O)CC(=O)NC2CCCCC2C)c(C)o1` (stereo not given) registered a maximum fold change of 2.07.
`COc1ccc(-c2c(C)nn3c(N)c(C#N)cnc23)cc1OC` displayed a maximum fold change of 4.07.
The value for `Cc1ccn2c(=O)c(C(=O)Nc3cccnc3)cnc2c1` was 10.8; that for `CCN(Cc1ccccc1)Cc1csc(C)c1C` was 3.07; that for `N#C/C(=Cc1c(Oc2ccc(cc2)C)nc2n(c1=O)cccc2)/C(=O)OC` was 5.19.
In turn, `Cc1ccc(-c2noc(CCC(=O)N3CCN(Cc4ccccc4)CC3)n2)cc1` returned a maximum fold change of 3.6.
The value for `CCOc1ccccc1CNC(=O)c1ccc(CS(=O)Cc2ccc(Cl)cc2)o1` (stereo not given) was 4.15; that for `CCCN(CCC)CCCNS(=O)(=O)c1ccc(OCC)c2ncccc12` was 2.96; that for `Cc1ccc(CNC(=O)c2cc3c(=O)oc4ccccc4c3s2)o1` was 3.09.
The value for `CC(C)CC(NC(=O)/C(=C/c1ccco1)NC(=O)c1ccc(Br)o1)C(=O)O` (stereo not given) was 1.98; that for `COc1ccc(C(=O)/C=C2\Nc3ccc(C(=O)NCc4cccc(OC)c4)cc3NC2=O)cc1` was 7.89; that for `Cc1c(CNC2CCCc3ccccc32)c(C(=O)O)c(C)n1Cc1ccc(F)cc1` (stereo not given) was 2.39.
The value for `Brc1ccc(/C=N/c2nc3ccccc3n2CCN2CCCCC2)cc1` was 2.07; that for `O=C(Cc1cn(Cc2cccc(Cl)c2)c2ccccc12)N1CCCC1` was 3.3.
As to `O=C1N=c2sc(nn2C(=N)/C/1=Cc1c[nH]c2c1cccc2)N1CCCC1`, the maximum fold change amounted to 7.4.
`N/C(=N\OC(=O)N1CCOCC1)c1cccnc1` displayed a maximum fold change of 3.37.
The value for `CCOC(=O)N1CCN(c2cnn(-c3nc4ccccc4s3)c(=O)c2Cl)CC1` was 3.21; that for `CCOc1cc2c(cc1OCC)C1C(C(=O)NCc3cccnc3)c3ccccc3C(=O)N1CC2` (stereo not given) was 4.02.
The value for `CCC(C)NC(=O)Cn1cc(C=O)c2ccccc21` (stereo not given) was 4.38.
The value for `C=Cc1ccc(Cn2c(C)c(CNCc3ccc(CC)cc3)c(C(=O)O)c2C)cc1` was 3.37.
Turning to `CCO/C=N/c1oc(C)c(C)c1C#N`, the maximum fold change was determined as 3.22.
The value for `Cc1c(C(=O)NC2CCCCCC2)sc2ncnc(N3CCCCC3C)c12` (stereo not given) was 2.58.
Compound `O=S(=O)(NCc1ccccn1)c1ccc(Br)cc1Br` registered a maximum fold change of 1.99.
The value for `Cc1oc(-c2ccccc2F)nc1CS(=O)(=O)CC(=O)NC1CCCC(C)C1C` (stereo not given) was 4.66; that for `O=C(Cn1ncc2c1-c1ccccc1OC2)N1CCC(Cc2ccccc2)CC1` was 3.52.
The value for `COc1ccc(OC)c(C2C3=C(CC(C)(C)CC3=O)OC3=C2C(=O)CC(C)(C)C3)c1` was 2.36; that for `CCOc1ccc2c(c1)[N+](C)=C(/C=C/c1ccc(C(=O)OC)cc1)C2(C)C` was 2.67.
The value for `Cc1cc(NC(=O)CSc2nnc(-c3ccc(C)c(C)c3)o2)no1` was 2.25; that for `CCOc1cc(CNc2ncc(-c3ccc(Br)cc3)n2C)ccc1O` was 2.06.
On to `COc1cccc(C(=O)/C=C2/Nc3ncc(Br)cc3NC2=O)c1`, for which the maximum fold change was 5.23.
